Test results as given in the supplement of paper PMC11732987, “Enantioselective OTUD7B fragment discovery through chemoproteomics screening and high-throughput optimisation” (Communications Chemistry, 2025).
Unmarked numbers belong to inactive results.

Experiments:
Experiment in all cases: log2 ratio of Biotin-Ahx-Ub-VS probe labelling (fragment/DMSO); higher = less target engagement (more negative = stronger competition), active = hit call of the paper (q ≤ 0.05, log2 ratio ≤ -1)
Details in all cases: compound concentration: 200 uM; treatment time: 3 h
USP16 = USP16 (UniProt Q9Y5T5)
Chain of USP16 (Q9Y5T5 whole entry, looked up, the tested form may be a part): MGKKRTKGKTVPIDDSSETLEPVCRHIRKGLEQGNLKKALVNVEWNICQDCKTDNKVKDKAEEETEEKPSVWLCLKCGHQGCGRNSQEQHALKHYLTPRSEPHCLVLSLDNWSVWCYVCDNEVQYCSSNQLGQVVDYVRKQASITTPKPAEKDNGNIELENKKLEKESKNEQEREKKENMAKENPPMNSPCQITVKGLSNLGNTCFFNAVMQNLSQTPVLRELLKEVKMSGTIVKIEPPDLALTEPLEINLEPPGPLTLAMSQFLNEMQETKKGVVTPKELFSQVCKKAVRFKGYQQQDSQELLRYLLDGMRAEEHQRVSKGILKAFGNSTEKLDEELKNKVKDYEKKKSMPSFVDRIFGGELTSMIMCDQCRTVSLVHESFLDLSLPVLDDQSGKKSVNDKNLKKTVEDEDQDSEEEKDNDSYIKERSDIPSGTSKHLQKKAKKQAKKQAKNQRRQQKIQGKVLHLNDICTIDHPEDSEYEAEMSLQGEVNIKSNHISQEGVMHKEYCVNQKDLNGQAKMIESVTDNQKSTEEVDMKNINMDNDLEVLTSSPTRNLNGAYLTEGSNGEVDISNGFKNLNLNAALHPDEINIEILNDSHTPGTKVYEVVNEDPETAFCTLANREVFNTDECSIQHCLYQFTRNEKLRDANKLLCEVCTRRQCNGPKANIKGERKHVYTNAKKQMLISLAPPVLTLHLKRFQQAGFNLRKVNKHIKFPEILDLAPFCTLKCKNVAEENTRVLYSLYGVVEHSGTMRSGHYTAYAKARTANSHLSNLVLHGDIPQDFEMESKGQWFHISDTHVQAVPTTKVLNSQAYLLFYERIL
Summary of the method: (§1)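 Global-median-normalised Spectronaut label-free quantities were compared by unpaired t-test, and values are average log2 ratios of fragment over vehicle. Only proteins with ≥2 unique peptides were used. HEK293T lysate (495 µg per sample) was treated in triplicate with fragment at 200 µM or vehicle for 3 h and then with Biotin-Ahx-Ub-VS at 0.5 µM final for 1 h. Labelled DUBs were then NeutrAvidin-enriched, digested with LysC and trypsin, and run by diaPASEF LC-MS/MS.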

USP19 = target: T1, USP19 (UniProt O94966)
T1 sequence (whole entry): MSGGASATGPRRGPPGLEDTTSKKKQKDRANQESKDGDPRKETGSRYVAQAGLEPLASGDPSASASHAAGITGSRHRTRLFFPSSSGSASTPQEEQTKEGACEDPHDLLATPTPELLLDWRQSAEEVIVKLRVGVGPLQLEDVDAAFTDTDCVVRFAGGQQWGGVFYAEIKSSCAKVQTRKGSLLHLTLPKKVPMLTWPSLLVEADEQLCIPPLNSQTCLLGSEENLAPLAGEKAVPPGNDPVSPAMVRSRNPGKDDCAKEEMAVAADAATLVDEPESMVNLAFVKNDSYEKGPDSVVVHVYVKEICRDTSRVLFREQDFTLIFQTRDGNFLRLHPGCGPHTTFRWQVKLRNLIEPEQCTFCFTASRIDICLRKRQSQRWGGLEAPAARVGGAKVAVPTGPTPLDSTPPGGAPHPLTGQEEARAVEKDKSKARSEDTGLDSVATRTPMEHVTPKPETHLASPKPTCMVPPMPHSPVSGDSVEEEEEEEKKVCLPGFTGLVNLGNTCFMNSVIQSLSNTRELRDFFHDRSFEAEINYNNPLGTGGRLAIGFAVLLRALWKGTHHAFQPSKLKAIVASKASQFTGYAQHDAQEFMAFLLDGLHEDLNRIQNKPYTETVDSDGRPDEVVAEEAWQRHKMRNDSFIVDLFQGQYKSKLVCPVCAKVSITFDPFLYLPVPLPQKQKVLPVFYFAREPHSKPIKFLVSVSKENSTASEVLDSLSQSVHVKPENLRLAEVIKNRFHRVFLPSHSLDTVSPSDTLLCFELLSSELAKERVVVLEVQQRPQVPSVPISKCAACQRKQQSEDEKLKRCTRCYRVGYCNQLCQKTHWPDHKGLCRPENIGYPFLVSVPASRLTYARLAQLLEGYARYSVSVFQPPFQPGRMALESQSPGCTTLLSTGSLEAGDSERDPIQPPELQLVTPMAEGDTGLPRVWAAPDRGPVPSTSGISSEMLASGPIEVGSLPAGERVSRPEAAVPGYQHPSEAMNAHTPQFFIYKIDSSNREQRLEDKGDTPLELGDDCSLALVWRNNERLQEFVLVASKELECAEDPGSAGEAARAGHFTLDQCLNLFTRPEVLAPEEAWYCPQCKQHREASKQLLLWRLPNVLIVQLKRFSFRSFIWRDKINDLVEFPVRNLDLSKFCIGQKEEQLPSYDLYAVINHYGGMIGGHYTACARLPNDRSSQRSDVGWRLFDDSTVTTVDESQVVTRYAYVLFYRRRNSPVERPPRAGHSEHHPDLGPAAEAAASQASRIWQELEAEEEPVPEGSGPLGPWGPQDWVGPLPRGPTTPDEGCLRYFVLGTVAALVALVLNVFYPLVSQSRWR
Summary of the method: as §1

USP24 = USP24 (UniProt Q9UPU5)
Chain of USP24 (Q9UPU5 whole entry): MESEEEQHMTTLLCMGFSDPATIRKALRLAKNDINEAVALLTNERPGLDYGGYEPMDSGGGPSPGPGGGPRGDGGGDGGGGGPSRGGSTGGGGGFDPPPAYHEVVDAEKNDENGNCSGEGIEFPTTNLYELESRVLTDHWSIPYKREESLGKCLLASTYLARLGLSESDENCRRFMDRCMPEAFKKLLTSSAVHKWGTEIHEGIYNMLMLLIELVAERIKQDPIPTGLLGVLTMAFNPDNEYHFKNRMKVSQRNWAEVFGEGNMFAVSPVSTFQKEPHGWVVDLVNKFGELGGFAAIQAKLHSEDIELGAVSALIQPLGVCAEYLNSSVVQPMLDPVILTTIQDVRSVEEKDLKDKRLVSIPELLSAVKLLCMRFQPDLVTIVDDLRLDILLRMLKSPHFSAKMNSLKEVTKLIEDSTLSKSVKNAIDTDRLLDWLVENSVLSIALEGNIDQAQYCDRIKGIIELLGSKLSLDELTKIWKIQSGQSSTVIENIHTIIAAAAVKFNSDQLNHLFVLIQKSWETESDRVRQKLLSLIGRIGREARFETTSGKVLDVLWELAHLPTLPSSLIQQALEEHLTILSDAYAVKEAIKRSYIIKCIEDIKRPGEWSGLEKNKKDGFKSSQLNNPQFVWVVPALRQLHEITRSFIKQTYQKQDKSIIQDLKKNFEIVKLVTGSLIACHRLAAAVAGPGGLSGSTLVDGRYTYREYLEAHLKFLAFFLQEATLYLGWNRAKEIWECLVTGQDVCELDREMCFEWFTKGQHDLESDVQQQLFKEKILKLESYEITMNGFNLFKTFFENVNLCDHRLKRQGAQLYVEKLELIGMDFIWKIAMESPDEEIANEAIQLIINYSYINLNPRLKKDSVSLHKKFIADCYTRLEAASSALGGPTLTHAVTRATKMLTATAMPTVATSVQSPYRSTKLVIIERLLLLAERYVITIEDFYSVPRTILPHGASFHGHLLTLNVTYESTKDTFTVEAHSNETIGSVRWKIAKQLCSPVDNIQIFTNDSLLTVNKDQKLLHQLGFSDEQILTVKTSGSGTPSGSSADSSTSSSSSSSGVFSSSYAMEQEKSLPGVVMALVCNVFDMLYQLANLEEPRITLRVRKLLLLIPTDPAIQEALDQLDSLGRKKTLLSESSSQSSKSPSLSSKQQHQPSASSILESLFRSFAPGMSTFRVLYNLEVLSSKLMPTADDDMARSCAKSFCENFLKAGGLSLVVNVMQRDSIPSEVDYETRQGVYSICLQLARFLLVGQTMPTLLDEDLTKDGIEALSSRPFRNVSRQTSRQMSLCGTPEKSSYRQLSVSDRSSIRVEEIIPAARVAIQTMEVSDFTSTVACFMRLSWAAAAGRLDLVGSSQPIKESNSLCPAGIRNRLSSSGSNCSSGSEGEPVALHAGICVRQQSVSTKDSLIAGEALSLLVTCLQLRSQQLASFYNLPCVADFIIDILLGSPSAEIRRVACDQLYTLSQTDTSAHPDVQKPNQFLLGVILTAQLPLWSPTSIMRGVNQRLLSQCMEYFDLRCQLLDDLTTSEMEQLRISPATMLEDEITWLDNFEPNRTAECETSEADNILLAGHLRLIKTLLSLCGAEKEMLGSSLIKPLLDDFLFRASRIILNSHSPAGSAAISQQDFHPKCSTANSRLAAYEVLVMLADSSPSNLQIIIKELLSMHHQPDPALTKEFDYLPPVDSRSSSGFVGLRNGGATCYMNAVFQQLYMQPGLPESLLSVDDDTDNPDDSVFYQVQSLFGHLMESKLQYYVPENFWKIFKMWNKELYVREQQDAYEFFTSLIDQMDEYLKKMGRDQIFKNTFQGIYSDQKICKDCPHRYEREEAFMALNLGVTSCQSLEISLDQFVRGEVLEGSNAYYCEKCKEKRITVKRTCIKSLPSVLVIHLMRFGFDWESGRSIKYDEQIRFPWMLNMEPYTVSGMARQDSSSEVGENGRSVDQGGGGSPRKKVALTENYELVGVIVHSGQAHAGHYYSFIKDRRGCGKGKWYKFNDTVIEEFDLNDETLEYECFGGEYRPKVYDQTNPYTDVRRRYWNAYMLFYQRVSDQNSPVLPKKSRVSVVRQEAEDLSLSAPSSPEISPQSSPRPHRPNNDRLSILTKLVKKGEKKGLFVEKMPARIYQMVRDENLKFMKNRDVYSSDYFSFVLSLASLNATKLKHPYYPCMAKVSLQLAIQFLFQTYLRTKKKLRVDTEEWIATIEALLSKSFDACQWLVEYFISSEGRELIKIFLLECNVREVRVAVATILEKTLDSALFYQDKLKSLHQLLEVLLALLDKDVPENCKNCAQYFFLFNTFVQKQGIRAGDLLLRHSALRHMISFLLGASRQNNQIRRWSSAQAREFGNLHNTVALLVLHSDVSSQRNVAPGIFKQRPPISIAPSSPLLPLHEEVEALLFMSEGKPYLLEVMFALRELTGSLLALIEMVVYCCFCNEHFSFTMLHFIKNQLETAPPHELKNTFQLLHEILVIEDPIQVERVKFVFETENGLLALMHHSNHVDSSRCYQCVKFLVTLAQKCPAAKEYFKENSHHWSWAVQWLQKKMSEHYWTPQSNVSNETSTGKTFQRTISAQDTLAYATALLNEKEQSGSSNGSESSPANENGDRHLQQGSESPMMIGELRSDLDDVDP
Summary of the method: as §1

USP25 = target: T2, USP25 (UniProt Q9UHP3)
T2 sequence (whole entry): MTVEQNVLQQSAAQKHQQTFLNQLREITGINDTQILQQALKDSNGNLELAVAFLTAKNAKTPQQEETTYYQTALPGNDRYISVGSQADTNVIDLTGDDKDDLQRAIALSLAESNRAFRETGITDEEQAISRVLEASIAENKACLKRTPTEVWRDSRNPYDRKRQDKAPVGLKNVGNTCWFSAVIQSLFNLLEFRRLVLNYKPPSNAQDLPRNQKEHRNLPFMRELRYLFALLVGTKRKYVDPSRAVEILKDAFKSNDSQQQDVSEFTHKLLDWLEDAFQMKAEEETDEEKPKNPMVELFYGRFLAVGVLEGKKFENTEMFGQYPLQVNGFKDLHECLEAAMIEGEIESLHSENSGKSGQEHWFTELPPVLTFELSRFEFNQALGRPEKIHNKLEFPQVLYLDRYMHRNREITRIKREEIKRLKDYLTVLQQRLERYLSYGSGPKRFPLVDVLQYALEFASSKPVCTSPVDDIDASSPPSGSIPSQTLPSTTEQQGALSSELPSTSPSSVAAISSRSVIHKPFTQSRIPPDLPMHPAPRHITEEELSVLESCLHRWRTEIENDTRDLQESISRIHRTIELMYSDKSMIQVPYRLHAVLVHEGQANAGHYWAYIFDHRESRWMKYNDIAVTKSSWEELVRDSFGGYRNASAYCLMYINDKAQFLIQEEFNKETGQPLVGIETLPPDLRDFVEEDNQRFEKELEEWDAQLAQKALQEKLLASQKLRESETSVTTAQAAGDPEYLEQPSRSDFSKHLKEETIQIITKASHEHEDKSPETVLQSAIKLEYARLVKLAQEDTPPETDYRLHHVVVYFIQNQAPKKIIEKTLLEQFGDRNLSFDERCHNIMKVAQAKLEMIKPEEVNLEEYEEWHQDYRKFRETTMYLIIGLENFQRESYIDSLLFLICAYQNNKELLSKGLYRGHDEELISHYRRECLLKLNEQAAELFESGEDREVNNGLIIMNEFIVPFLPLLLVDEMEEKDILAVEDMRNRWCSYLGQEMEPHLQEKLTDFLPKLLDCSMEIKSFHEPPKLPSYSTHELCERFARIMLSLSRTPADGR
Summary of the method: as §1

USP28 = target: T3, USP28 (UniProt Q96RU2)
T3 sequence (whole entry): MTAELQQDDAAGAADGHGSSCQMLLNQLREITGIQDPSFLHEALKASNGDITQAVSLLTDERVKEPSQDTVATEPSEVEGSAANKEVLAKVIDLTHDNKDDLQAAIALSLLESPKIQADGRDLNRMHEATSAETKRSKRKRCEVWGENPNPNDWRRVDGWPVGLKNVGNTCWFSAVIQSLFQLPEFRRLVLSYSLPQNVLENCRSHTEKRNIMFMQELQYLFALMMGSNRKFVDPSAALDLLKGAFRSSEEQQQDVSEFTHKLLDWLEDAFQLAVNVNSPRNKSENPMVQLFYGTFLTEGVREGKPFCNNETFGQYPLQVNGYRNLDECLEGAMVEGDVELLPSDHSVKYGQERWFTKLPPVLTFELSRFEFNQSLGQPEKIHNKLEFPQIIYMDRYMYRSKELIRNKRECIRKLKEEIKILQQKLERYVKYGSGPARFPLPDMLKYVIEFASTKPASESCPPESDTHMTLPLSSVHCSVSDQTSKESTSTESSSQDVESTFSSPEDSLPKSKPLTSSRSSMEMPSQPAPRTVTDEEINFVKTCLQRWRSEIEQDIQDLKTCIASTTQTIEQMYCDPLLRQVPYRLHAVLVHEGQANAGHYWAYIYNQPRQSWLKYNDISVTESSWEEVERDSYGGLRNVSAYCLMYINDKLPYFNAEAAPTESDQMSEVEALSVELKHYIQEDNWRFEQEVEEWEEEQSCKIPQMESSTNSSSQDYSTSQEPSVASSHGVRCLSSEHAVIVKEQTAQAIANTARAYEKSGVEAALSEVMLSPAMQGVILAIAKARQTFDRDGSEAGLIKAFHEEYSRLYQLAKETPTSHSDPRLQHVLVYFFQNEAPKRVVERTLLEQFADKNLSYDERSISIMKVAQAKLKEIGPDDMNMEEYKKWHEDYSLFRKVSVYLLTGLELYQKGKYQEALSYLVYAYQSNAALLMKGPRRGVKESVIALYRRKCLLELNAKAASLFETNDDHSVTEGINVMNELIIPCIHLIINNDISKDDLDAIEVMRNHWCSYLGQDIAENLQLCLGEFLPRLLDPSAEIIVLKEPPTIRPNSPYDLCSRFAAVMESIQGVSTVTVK
Summary of the method: as §1

Question: How did the “log2 ratio of Biotin-Ahx-Ub-VS probe labelling” value (shortened to “log2 ratio”) (USP16) turn out when `CCC1c2ccsc2CCN1C(=O)CCl` (stereo not given) was run?
Answer: -0.5

Question: And the “log2 ratio” value (USP19)?
Answer: -0.544

Question: What about the “log2 ratio” value (USP24) of the same compound?
Answer: -1.31 (active)

Question: And the “log2 ratio” value (USP25)?
Answer: -0.177

Question: What about the “log2 ratio” value (USP28) of the same compound?
Answer: -0.461
